Assay outcomes: PubChem, National Center for Advancing Translational Sciences (NCATS)
This is a sample that favours compounds with a hit; in the whole collection about 3.1% have one here.
TSHR antag – antagonists of human thyroid stimulating hormone receptor. 330,000 tested, 0.2% active. P16473. AID 504810. activity change, negative = inhibition, % at 11.5 µM. TSHR-expressing cells, TSH-stimulated cAMP HTRF, 2 h; hits give low values;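 active means activity change below a set negative limit, meaning inhibition stronger than a set level, cut at about -70% in these data; inconclusive means activity change between two set negative limits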
Target sequence (P16473 whole entry, looked up): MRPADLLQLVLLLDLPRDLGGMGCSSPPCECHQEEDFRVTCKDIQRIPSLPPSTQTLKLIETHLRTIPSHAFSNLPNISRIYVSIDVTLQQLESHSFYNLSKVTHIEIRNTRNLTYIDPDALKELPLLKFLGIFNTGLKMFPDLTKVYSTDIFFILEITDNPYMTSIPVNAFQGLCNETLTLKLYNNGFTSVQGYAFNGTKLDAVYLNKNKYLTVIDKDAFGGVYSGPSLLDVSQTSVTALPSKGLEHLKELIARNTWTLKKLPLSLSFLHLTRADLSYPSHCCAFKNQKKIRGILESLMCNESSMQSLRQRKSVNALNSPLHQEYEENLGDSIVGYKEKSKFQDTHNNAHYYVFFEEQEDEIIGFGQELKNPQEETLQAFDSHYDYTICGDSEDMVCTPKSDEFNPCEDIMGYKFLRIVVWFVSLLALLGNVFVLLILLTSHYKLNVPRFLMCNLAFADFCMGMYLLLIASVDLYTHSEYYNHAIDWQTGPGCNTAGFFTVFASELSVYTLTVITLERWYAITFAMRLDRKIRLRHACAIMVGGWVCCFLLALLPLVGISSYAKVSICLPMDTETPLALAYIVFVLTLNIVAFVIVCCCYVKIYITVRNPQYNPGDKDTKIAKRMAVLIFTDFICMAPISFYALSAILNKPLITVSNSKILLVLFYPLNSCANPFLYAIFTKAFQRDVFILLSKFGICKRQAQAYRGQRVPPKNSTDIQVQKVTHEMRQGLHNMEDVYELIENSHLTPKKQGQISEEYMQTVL
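Inhibition of cAMP made by TSHR-expressing cells under TSH stimulation (4nM final, EC80; 2 h, 37 deg C) is quantified with a one-step lysis HTRF kit, anti-cAMP cryptate versus cAMP-d2.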
PLK1 PBD inh – blocks phosphopeptide binding to human PLK1 polo-box domain. AID 720504. Potency, µM, most hits filed as inhibitors. 360,000 tested, 2.8% active. Plk1 PBD binding of FITC phosphopeptide, fluorescence polarization; further: series mostly up to about 57 µM; nearly all actives have a fitted effect of over 65% in size
uPA generation – cell surface uPA generation inhibition. cell surface uPA generation assay, qHTS. Potency, µM (titrated, usually from 38.3 µM), actives largely listed as inhibitors. 330,000 tested, 0.31% active. AID 540303; active means well fitted inhibition curve with a large enough effect; inconclusive means small, poorly fitted or top-dose-only effect; inactive means no such curve, though single readings can be large or run the other way; tested in mouse RAW 264.7 cells; further: nearly all actives have a fitted effect of over 55% in size
VDR inhibitor – inhibitors of human vitamin D receptor | P11473 | VDR-SRC2-3 peptide fluorescence polarization, 2 h | Potency, µM, hits mostly inhibitors | 400,000 tested, 0.93% active
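VDR–SRC2-3 interaction, FP format. Cmpds 23 nl via pintool, brief spin, 2 h ambient incubation.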
TSG101-PTAP inh – blocks PTAP/TSG101 interaction to inhibit HIV-1 budding. Potency, µM (highest dose often 115 µM), hits mostly inhibitors. Fluorescence polarization, FITC-PTAP peptide / Tsg101 binding. 340,000 tested, under 10 active; active means well fitted inhibition curve with a large enough effect in the main read-out, with a control signal flat, not every such curve was filed as active; inconclusive means small, poorly fitted or top-dose-only effect, or effect the other way, or a change in a side signal; inactive means no such curve, though single readings can be large or run the other way
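Tsg101 binding domain (10 uM final) was mixed with compound and a FITC-labeled PTAP peptide (50 nM final) in HEPES pH 7.5 buffer with NaCl, Tween 20, EDTA and TCEP; fluorescence polarization was read after 20 min at r.t.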
Large screens that a line does not name were inactive. Unless noted, the call rests on the fitted dose curve; in most records, active means well fitted curve in the direction sought with a large enough effect; inconclusive means small, poorly fitted or top-dose-only effect, or another doubt; inactive means no such curve, though single readings can be large; an effect the other way counts as inactive or inconclusive.

N#Cc1c(F)cccc1N1CCN(Cc2ccc3c(c2)OCO3)CC1	TSHR antag -89.8
NC(=O)CSc1nnc2ccc(-c3ccc(F)cc3)nn12	PLK1 PBD inh 15µM
CCOC(=O)c1c(N2C(=O)Nc3cc(Cl)c(Cl)cc3N2O)sc2c1CCCCC2	PLK1 PBD inh 13.4µM, VDR inhibitor inconclusive
Cn1c(SCc2cccc(Br)c2)nc2c1c(=O)[nH]c(=O)n2C	none
Cc1cc(C)c(/C=C/c2onc(C)c2S(=O)(=O)N2CCC(C(=O)NCc3ccco3)CC2)c(C)c1	none (no result: TSHR antag, PLK1 PBD inh, uPA generation, TSG101-PTAP inh)
COCCOC(=O)c1[nH]c2c(c1C)C(=O)CC(c1cccs1)C2 (centres undefined)	uPA generation 1µM
CCN(C(=O)c1cc2c(=O)n3ccccc3nc2n1C)C1CCCCC1	TSHR antag -122.7
CCN(CC)S(=O)(=O)c1ccc2nc(NC(=O)c3cccnc3)sc2c1	none (no result: TSHR antag, PLK1 PBD inh, uPA generation, TSG101-PTAP inh)
CCc1c(C)sc(NC(=O)C2CCCCC2C(=O)O)c1C(N)=O (centres undefined)	PLK1 PBD inh inconclusive, VDR inhibitor 79µM
Cc1ccc(C)c(OCC(=O)Nc2ccccc2C(=O)NC2CC2)c1	VDR inhibitor 89.1µM
NC(=O)CSc1nnc(Cc2ccc3c(c2)OCO3)n1C1CCCCC1	PLK1 PBD inh 27µM (no result: uPA generation)
N[C@](CC1c2ccccc2Oc2ccccc21)(C(=O)O)[C@H]1C[C@@H]1C(=O)O	none (no result: TSHR antag, PLK1 PBD inh, uPA generation, TSG101-PTAP inh)
O=c1c2ccccc2sn1-c1ccc(S(=O)(=O)N2CCCC2)cc1	PLK1 PBD inh 1.1µM, VDR inhibitor inconclusive
CCCc1ccc(OC(C)C(=O)Nc2sc3c(c2C(=O)OC)CCCCC3)cc1 (centres undefined)	VDR inhibitor 89.1µM (no result: TSHR antag, PLK1 PBD inh, uPA generation, TSG101-PTAP inh)
CCOc1cc(/C=C2/C(=O)ON=C2C)ccc1O	VDR inhibitor inconclusive
C=C(C(=O)C(C)(C)O)C(O)c1ccc([N+](=O)[O-])cc1 (centres undefined)	none (no result: TSHR antag, PLK1 PBD inh, uPA generation, TSG101-PTAP inh)
CCOc1ccc(C2CC(=O)Nc3c2c(=O)nc(SCc2ccccc2C)n3C)cc1OC (centres undefined)	none (no result: TSHR antag, PLK1 PBD inh, uPA generation, TSG101-PTAP inh)
COCC(C)NC(=O)C1c2ccccc2Oc2ccccc21 (centres undefined)	TSHR antag -120, uPA generation inconclusive
CC(=O)OCC1OC(Oc2cc(OC(C)=O)c3c(=O)cc(-c4ccc(OC(C)=O)cc4)oc3c2)[C@@H](OC(C)=O)C(OC(C)=O)C1OC(C)=O (some centres undefined)	none (no result: TSHR antag, PLK1 PBD inh, uPA generation, TSG101-PTAP inh)
CN1C(=O)[C@@](O)(c2cn(C)c3ccccc23)c2cc(F)ccc21	none (no result: TSHR antag, uPA generation, VDR inhibitor, TSG101-PTAP inh)
c1csc(C2=Nn3c(nnc3-c3ccncc3)SC2)c1	PLK1 PBD inh 26.7µM
CCOc1ccc(C(=O)NC2CCCCCCC2)cc1	none (no result: TSHR antag)
COc1ccc([N+](=O)[O-])cc1NC(=O)CCN1CCOCC1	PLK1 PBD inh 29.9µM
CCCC1NC(C(=O)O)Cc2c1[nH]c1ccccc21 (centres undefined)	PLK1 PBD inh 19µM, VDR inhibitor inconclusive
Cc1oc(C)c(C(=O)Nc2ccccc2)c1C	none (no result: TSHR antag, PLK1 PBD inh, uPA generation, TSG101-PTAP inh)
O=C(c1ccc(F)cc1)N1CCc2c([nH]c3ccccc23)C1c1ccc(Cl)cc1 (centres undefined)	none (no result: TSHR antag, PLK1 PBD inh, uPA generation, TSG101-PTAP inh)
CN(C)c1nc(-c2cn(CCC#N)c3ccccc23)cs1	PLK1 PBD inh 27µM (no result: uPA generation)
CCCN1CCN(C(=S)Nc2ccc(S(N)(=O)=O)cc2)CC1	none
COCCCNC(=O)CSc1nc2ccccc2c(=O)n1CCCN1CCCCC1	none
Cc1nn(C)c(C)c1N1C(=O)c2cccc3c(N)ccc(c23)C1=O	PLK1 PBD inh 2.7µM, TSG101-PTAP inh inconclusive
Cc1cccc(NC(=O)c2cnc3ccccn3c2=O)c1	uPA generation inconclusive
CC(=O)/C=C(\C)Nc1ccccc1O	uPA generation 7.9µM
Cc1ccc(C2=Nc3ccccc3N(CC(=O)Nc3cccc(F)c3)C(=O)C2)cc1C	none (no result: TSHR antag, PLK1 PBD inh, uPA generation, TSG101-PTAP inh)
CCOc1ccccc1N(C)C(=O)c1ccc2c(=O)n3c(nc2c1)CCCCC3	PLK1 PBD inh 23.8µM
Cc1oc(-c2ccccc2F)nc1CSCC(=O)NC1CC1	PLK1 PBD inh 26.7µM, VDR inhibitor inconclusive
COc1ccc(-c2nnc(SCc3ccccn3)n2C)cc1	PLK1 PBD inh 30µM
CCCCC/C=C\C/C=C\C/C=C\C/C=C\CCCC(=O)C(F)(F)F	VDR inhibitor 28.2µM (no result: TSHR antag, PLK1 PBD inh, uPA generation, TSG101-PTAP inh)
COc1ccc(Cc2nn3c(-c4cc(OC)c(OC)c(OC)c4)nnc3s2)cc1	PLK1 PBD inh 24µM
COc1cc(/C=C2\SC(c3ccc(C)cc3)=NC2=O)cc(OC)c1OC	VDR inhibitor inconclusive, TSG101-PTAP inh inconclusive
CC(=Cc1ccccc1)C=C1SC(=S)N(CCCC(=O)Nc2ccc(C(=O)O)cc2)C1=O	PLK1 PBD inh 24µM (no result: TSHR antag, uPA generation, VDR inhibitor, TSG101-PTAP inh)
COc1ccc(-c2nnc(SCC(=O)Nc3ccc(C)c(C)c3)s2)cc1	none (no result: TSHR antag, PLK1 PBD inh, uPA generation, TSG101-PTAP inh)
Cc1cc(C)c2ccc(=S)[nH]c2n1	PLK1 PBD inh 15µM
COC(=O)c1ccc(/C=N/NC(=O)C2CC(=O)N(c3ccc(F)cc3)C2)cc1 (centres undefined)	none
C=CC1=C(C)C2=Cc3c(C=C)c(C)c4[n]3[Sn+2][n]3c(c(C)c(CCC(=O)O)c3=CC3=NC(=C4)C(C)=C3CCC(=O)O)=CC1=N2	VDR inhibitor 35µM (no result: TSHR antag, PLK1 PBD inh, uPA generation, TSG101-PTAP inh)
CC1(C)CC(=O)C=C(c2ccc(F)nc2)C1	none
O=c1[nH]cnc2c1[nH]c(=S)n2C1O[C@@H](CO)[C@H](O)[C@@H]1O (some centres undefined)	none (no result: TSHR antag, PLK1 PBD inh, uPA generation, TSG101-PTAP inh)
Cc1ccsc1C(=O)NNC(=O)Nc1ccc(Cl)c(Cl)c1	PLK1 PBD inh inconclusive
COc1ccc(-c2nn3c(-c4cc(C)[nH]n4)nnc3s2)cc1	none (no result: TSHR antag, PLK1 PBD inh, uPA generation, TSG101-PTAP inh)
Cc1ccc(S(=O)(=O)C(C#N)c2nc3ccccc3nc2N2CCCC2)cc1 (centres undefined)	PLK1 PBD inh 34µM, VDR inhibitor inconclusive
Cc1ccc(S(=O)(=O)c2ccc([N+](=O)[O-])o2)cc1	PLK1 PBD inh 0.844µM, VDR inhibitor 44.7µM (no result: TSHR antag)
Cn1c(=O)oc2cc(S(=O)(=O)NC(Cc3ccccc3)C(=O)NCc3ccccc3Cl)ccc21 (centres undefined)	none (no result: TSHR antag, PLK1 PBD inh, uPA generation, TSG101-PTAP inh)
Cc1cccc(-n2c(CNC(=O)c3cccc(F)c3)nnc2SCC(=O)Nc2ccccc2F)c1	none (no result: TSHR antag, PLK1 PBD inh, uPA generation, TSG101-PTAP inh)
CCC1Sc2ccc(S(=O)(=O)CCC(=O)N3CCc4ccccc43)cc2NC1=O (centres undefined)	none
O=C(/C=C/c1ccc([N+](=O)[O-])cc1)c1ccccc(=O)c1O	VDR inhibitor 25.1µM (no result: TSHR antag)
N#C/C(=C/c1ccc(N2CCCCC2)o1)c1cccc(F)c1	VDR inhibitor 39.8µM (no result: uPA generation)
CC(C)(C)NC(=O)C(c1ccncc1)N(C(=O)Cn1nnc(-c2ccc(F)cc2)n1)c1ccccc1 (centres undefined)	PLK1 PBD inh 26.7µM, VDR inhibitor inconclusive
Cc1cc2nnc(SCc3ccc(F)cc3)n2c2ccccc12	none (no result: TSHR antag, PLK1 PBD inh, uPA generation, TSG101-PTAP inh)
CCn1c2c(c3cc(C(=O)O)ccc31)CCCC2=O	PLK1 PBD inh 29.9µM
CC(C)(C)C1(C)OC(=O)C(=Cc2ccc(OCC(=O)Nc3ccccc3)cc2)C(=O)O1 (centres undefined)	PLK1 PBD inh 2.4µM
O=C(Nc1nnc(C2CC2)s1)c1ccc(Cl)c(S(=O)(=O)N2CCc3ccccc3C2)c1	TSHR antag -90
O=c1ccc2c(OCCCCc3ccccc3)c3ccoc3cc2o1	none (no result: PLK1 PBD inh, uPA generation, TSG101-PTAP inh)
